Reference: PubChem BioAssay (NCATS)
Values joined by “and” are separate entries in the source; they are usually repeats but may differ in a detail not shown here. Equal values may be shown once. Records with an inconclusive call do not appear. Some compounds were tested as several samples or in several runs, with calls that do not always agree. Values without a mark were called inactive. Active and inactive are the calls of the source. Calls follow the shape of the dose curve; as a rule, active = well fitted curve in the direction sought with a large enough effect; inconclusive = small, poorly fitted or top-dose-only effect, or another doubt; inactive = no such curve, though single readings can be large or run the other way.

Experiment: qHTS Assay for Identifying Gametocytocidal Compounds (AID 743244);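 as to max response: actives lower the fluorescent signal which means gametocytes are killed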
Conditions: P. falciparum 3D7 stage III-V gametocytes, alamarBlue, 72 h; max response: stronger effect = lower value
Outline: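 Compounds are pinned into medium, gametocytes (stage III–V, 3D7, 20,000 cells/well) added, and plates held 72 h at 37 °C in 5% CO2. AlamarBlue follows for 24 h before fluorescence reading.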
% is scaled to controls: 0 for no effect and ±100 for the full control effect; potency is read from the fitted curve at half-maximal effect.

Structure (SMILES) | max response | Potency
CCCCOCCOCCOCc1cc2c(cc1CCC)OCO2 | 3.05% | –
OCCN1CCN(CCCN2c3ccccc3C=Cc3ccccc32)CC1 | -7.06% and 7.36% | 11.2 µM (active)
C[N+](C)(C)CCOC(N)=O | 20.5% and 14.2% | –
Cc1cccc(C)c1NC(=O)C(C)N (stereo unspecified) | 6.83% and 24.8% | –
Fc1ccc(C(c2ccc(F)cc2)N2CCN(C/C=C/c3ccccc3)CC2)cc1 | 16.8% and 11% | –
Cc1ccc(/C(=C\CN2CCCC2)c2ccccn2)cc1 | 24.5% and 21.6% | –
NC(=O)c1cn(Cc2c(F)cccc2F)nn1 | 3.65% and -7.75% | –
CC[N+](C)(C)c1cccc(O)c1 | 22.6% and 18% | –
CC(C)NCC(O)c1cc(O)cc(O)c1 (stereo unspecified) | 4.9% and 20.6% | –
CCCC(C(=O)OCCN(CC)CC)(c1ccccc1)c1ccccc1 | -0.916% | –
CC1=NS(=O)(=O)c2cc(Cl)ccc2N1 | 4.85% | –
OC(CCN1CCCCC1)(c1ccccc1)C1CCCCC1 (stereo unspecified) | -12% and 9.84% | –
COc1ccc2c(c1OC)C(=O)O[C@@H]2[C@H]1c2c(cc3c(c2OC)OCO3)CCN1C | -4.58% and 10.4% | –
C(=C\c1ccccc1)/CN1CCN(C(c2ccccc2)c2ccccc2)CC1 | -4.21% and 5.87% | –
C#CCN(C)CCCOc1ccc(Cl)cc1Cl | -2.39% and 17.1% | –
CC(C)COCC(CN(Cc1ccccc1)c1ccccc1)N1CCCC1 (stereo unspecified) | 9.9% | 22.4 µM (active)
Cc1nc2c([nH]1)c(=O)n(C)c(=O)n2Cc1ccco1 | -4.35% and 2.16% | –

Structure (SMILES) | max response | Potency
COCCc1ccc(OCC(O)CNC(C)C)cc1 (stereo unspecified) | -3.26% and -1.45% and -10.9% | –
CN/C(=C\[N+](=O)[O-])NCCSCc1ccc(CN(C)C)o1 | 33.4% | –
CN1CCN(CC(=O)N2c3ccccc3C(=O)Nc3cccnc32)CC1 | 0.314% and 3.31% | –
CN(C)CC[C@@H](c1ccc(Br)cc1)c1ccccn1 | -2.43% and 14.2% | –
N[C@@H](COP(=O)(O)O)C(=O)O | -4.33% and 12% | –
O=C1NCN(c2ccccc2)C12CCN(CCCC(c1ccc(F)cc1)c1ccc(F)cc1)CC2 | – | 10 µM (active)
O=C(CCNNC(=O)c1ccncc1)NCc1ccccc1 | -0.149% and 4.87% | –
NC(Cc1ccc(Cl)cc1)C(=O)O (stereo unspecified) | 3.16% | –
CCn1nc(C(=O)O)c(=O)c2cc3c(cc21)OCO3 | 3.16% and -5.51% | –
CC(C)(C)NCC(O)c1cc(O)cc(O)c1 (stereo unspecified) | -9.6% and 12.9% | –
CN(C)C(=O)Oc1ccc[n+](C)c1 | -5.59% and 6.64% | –
Cc1nc2ccccn2c(=O)c1CCN1CCC(C(=O)c2ccc(F)cc2)CC1 | 14.2% | –
CSc1ccc(C(=O)c2[nH]c(=O)[nH]c2C)cc1 | 9.34% and 5.87% | –
C[C@@H](O)[C@H]1C(=O)N2C(C(=O)O)=C(SCCN=CN)C[C@H]12 | 3.85% and 8.18% | –
CCn1cc(C(=O)O)c(=O)c2cc3c(cc21)OCO3 | -6.25% and -3.93% | –
NC(=Nc1ccccc1)Nc1ccccc1 | 5.26% and -9.95% | –
Cc1scc2c1N(C(=O)CN1CCN(C)CC1)c1ccccc1NC2=O | 11.1% and 13% | –
